Hits are enriched below; roughly 10% of the tested compounds scored in any of these assays.
Luciferase inh – inhibitors of firefly (Photinus pyralis) luciferase | P08659 | purified P. pyralis luciferase, luminescence, biochemical | Potency, µM (titrated, usually from 115 µM), actives largely listed as inhibitors | 76,000 tested, 2.5% active; further: nearly all actives have a fitted effect of over 65% in size
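Luminescence read by CCD imager after adding enzyme (10nM final) to wells holding compound, titrated in qHTS. Substrates 10uM each D-luciferin and ATP; buffer 50mM Tris acetate pH 7.5, 10mM Mg acetate, Tween-20, BSA.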
NPR1 antag – antagonists of human natriuretic peptide receptor Npr1. HEK293 hNpr1 GloSensor cGMP, ANP-stimulated luminescence. Potency, µM (top dose mostly 46.3 µM), without a hit: at the top dose activity change, negative = inhibition, actives largely listed as inhibitors. 76,000 tested, 1.6% active. AID 1347048; calls by dose curve; further: nearly all actives have a fitted effect of over 60% in size
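HEK293 cells stably expressing human Npr1 and cGMP GloSensor pGS-40F, loaded 2 h with 2% GloSensor reagent, given compound 30 min at room temperature. Luminescence read before and 20 min after 0.1 nM hNppA.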
NIH3T3 tox – kills NIH 3T3 cells; NIH 3T3 viability, CellTiter-Glo ATP luminescence, 48-72 h; Potency, µM (titrated, usually from 96.7 µM), without a hit: at the top dose activity change, negative = cytotoxicity, actives largely listed as inhibitors; 94,000 tested, 4.3% active; AID 1345082; further: nearly all actives have a fitted effect of over 55% in size
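Cells were seeded at 400 per well, treated with pin-transferred compound, and kept 48 or 72 hr at 37 °C before CellTiter-Glo addition and luminescence imaging of cellular ATP.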
GPT2 inh – GPT2 alanine aminotransferase inhibition | Q8TD30 | Recombinant GPT2, coupled pyruvate oxidase/HRP Amplex Red fluorescence | Potency, µM (top dose mostly 57.7 µM), for inactives: at the highest dose activity change, negative = inhibition, usual class: inhibitors | 100,000 tested, 0.25% active; further: nearly all actives have a fitted effect of over 60% in size
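Recombinant GPT2 (10ng/uL) with 250uM a-KG and 2mM L-alanine, 30 min at room temperature, in HEPES pH 7.5 buffer. Pyruvate detected by pyruvate oxidase/HRP/Amplex Red fluorescence after 30 min in the dark; AOA (50uM) as positive control.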
HEK cytotox – cytotoxic compounds in HEK 293 cells. HEK 293 viability, ATP luminescence (CellTiter-Glo), 48-72 h. Potency, µM (titrated, usually from 115 µM), for inactives: at the highest dose activity change, negative = cytotoxicity, hits mostly inhibitors. 94,000 tested, 6.6% active. AID 1345083; further: nearly all actives have a fitted effect of over 60% in size
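Viability of HEK 293 cells, plated at 250 cells/well, was judged by cellular ATP after compound treatment for 48 or 72 hr. Luminescence was imaged 10 min after CellTiter-Glo addition at room temperature.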
Active calls of the source: *; i = inactive; ? = inconclusive; / = no result shown; ! = not confirmed by another sample; [ ] = remark or other dose. Unless noted, the call rests on the fitted dose curve; in most records, active means well fitted curve in the direction sought with a large enough effect; inconclusive means small, poorly fitted or top-dose-only effect, or another doubt; inactive means no such curve, though single readings can be large; an effect the other way counts as inactive or inconclusive. On the % scale 0 is the no-effect control and ±100 the full control effect; potency means the concentration at half of the fitted maximal effect.

SMILES	Luciferase inh	NPR1 antag	NIH3T3 tox	GPT2 inh	HEK cytotox
O=C(NCC(=O)N1CCC(Cc2ccccc2)CC1)c1ccc(-c2cccc(C(F)(F)F)c2)cc1	/	/	?	i	?
N#Cc1cccc(CN2CCc3nc(C(=O)Nc4cccc(C(F)(F)F)c4)oc3CC2)c1	?	11.2µM*	?	-2.8%	?
O=C(C[C@@H]1CCNC[C@@H]1Cc1cc(-c2ccc(F)cc2)on1)Nc1ccccc1	i	-14.0%[70.6 µM]	35.5µM*	-4.7%[88.5 µM]	39.8µM*
Clc1ccc(-c2cnc([C@@H]3COCCN3Cc3ccccc3)[nH]2)cc1	i	?	?	i	89.1µM*
COc1cccc(-c2ccc(C(=O)NCCNC(=O)c3ccccc3F)cc2)c1	/	/	-27.8%	/	89.1µM*!
Cn1nccc1-c1ncc2c(n1)OCCN(Cc1ccccc1)C2=O	i	?	-25.2%[138 µM]	i	?
Cc1ccc(Nc2ccnc(N3CCC(C(=O)N4CCN(c5ncccn5)CC4)CC3)n2)cc1	/	/	35.5µM*	i	17.8µM*
Cc1ccc(-c2cn3c(n2)CO[C@@H](CNC(=O)NCc2ccccc2)C3)cc1	70.8µM*	0.1%[70.6 µM]	-16.7%[138 µM]	2.6%[88.5 µM]	?
COc1ccccc1C(=O)N1CCC(C(=O)N2CCC(N3CCOCC3=O)CC2)CC1	/	/	-7.6%	-0.2%	i
O=C(NC1CCCN(c2cc(-c3ccc(F)cc3)[nH]n2)C1)c1cccc(Br)c1 (configuration not stated)	i	-25.7%	?	-18.1%	31.6µM*
CN(C)c1ccc(CN[C@H]2CC(C)(C)[C@@H]3C[C@@](C)(O)CC[C@]23CCC(=O)NCCc2c[nH]c3ccccc23)cc1	i	-9.3%	17.8µM*	?	17.8µM*
O=C(NCCCc1ccccc1)C1CCCN(Cc2cccc(-c3ccsc3)c2)C1 (configuration not stated)	/	/	35.5µM*	/	39.8µM*
CNC(=O)c1cc(C2CC2)nc2onc(C3CCN(C(=O)c4ccccc4OC)CC3)c12	/	/	-21.2%	/	-7.5%
CCCN1CCC(N2CCC3(CC2)CC2C(=O)N(CC)C(=O)N2C3)CC1 (configuration not stated)	/	/	2.5%	4.4%	-4.8%
CCc1nc2c(c(-c3ccc(O)cc3)n1)CCN(C(=O)Cc1ccc(OC)cc1)CC2	/	/	-27.8%	i	-7.7%
Cc1ccc(-c2cn3cc(C(=O)NCC4CCCCC4)nc3s2)cc1	/	/	-21.9%	-11.9%	-16.9%
O=C(c1cc2n(n1)CC(c1ccc(Cl)cc1)OC2)N1CCN(c2ccc(F)cc2)CC1 (configuration not stated)	i	?	?	i	39.8µM*
COCCn1c(=O)c2c(n1Cc1ccccc1)CN(Cc1cccc(C)n1)CC2	i	-3.5%[70.6 µM]	?	i	-9.7%[172 µM]
O=C1CO[C@H]2CN(c3nccc(C(F)(F)F)n3)C[C@H]2N1Cc1ccc(F)cc1	i	-0.7%[70.6 µM]	?	-10.4%[88.5 µM]	100µM*
CO[C@H]1CN(C2CCN(S(=O)(=O)N(C)C)CC2)[C@H]1c1ccncc1	/	/	-16.7%	i	-2.2%
COc1cncc(Nc2cnc3ccc(-c4ccc(F)cc4)nn23)c1	i	-23.5%[70.6 µM]	79.4µM*	?	100µM*
CN1C[C@@H](NC(=O)c2ccc(F)cc2)C[C@H]1c1nc(-c2ccc3c(c2)OCO3)no1	i	-7.6%[70.6 µM]	?	-7.6%[88.5 µM]	79.4µM*
O=C(NCCNC(=O)c1cccc(Cl)c1)c1ccc(-c2cccc(C(F)(F)F)c2)cc1	/	/	-4.1%	/	-2.3%
CN(C)c1ccc(-c2nnc([C@H]3CCN(Cc4ccccn4)C3)o2)cc1	?	2.3%[70.6 µM]	-28.3%[174 µM]	-7.1%[88.5 µM]	?
O=C(Nc1ccc(F)cc1)C1CCN(c2nc3ncccc3o2)CC1	/	/	-14.0%	1.2%	2.7%
CCc1[nH]c2ccc(CNC(=O)c3scc4c3OCCO4)cc2c1C	?	-9.4%	-28.3%	1.3%	?
COc1ccc(-c2ccc3ncc(Nc4ccc(C(N)=O)cc4)n3n2)cc1OC	i	2.5%[70.6 µM]	17.8µM*	-15.2%[88.5 µM]	?
CSc1ccc(-c2ccc3c(c2)C(=O)N2CCN(C(=O)CCC(=O)O)C[C@H]2C(=O)N3)cc1	31.6µM*	3.7%	-3.7%	0.0%	-1.6%
Cc1ccc(C(=O)N2CCC(C(=O)N3CCC(c4nc5ncccc5[nH]4)CC3)CC2)cc1	/	/	-5.5%	-2.0%	2.0%
O=[S+]([O-])(NCC1CN(Cc2ccc(O)cc2)CC12CN(c1ccccc1)C2)c1ccccc1 (configuration not stated)	i	-21.8%	17.8µM*	-14.0%	?

Assay outcomes: PubChem BioAssay, National Center for Advancing Translational Sciences (NCATS)
